# Measurements published in the supplement of paper PMC3545927.
# This is one part of the list. How many sequences the whole screen found active is unknown.
# Molecular target: furin, P09958
# Assay: furin cleavage Z-score vs untreated control; higher = more cleavage, active = 3.5 or more, inactive = 1 or less, 8 variable residues between constant flanks
# Outline: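 Cleavage by purified furin was measured on 8-mer peptides fused to a cDNA oligonucleotide and held on magnetic beads by their N-terminus. Reactions (0.01 ml, 1:10 enzyme:substrate) ran 7.5, 15 or 30 min in 50 mM HEPES pH 7.5 with CaCl2 and NaCl. Released DNA was adapter-tagged by PCR and sequenced, with read counts giving abundance. Log counts versus furin-free reactions were lowess-adjusted and scaled by median absolute deviation to give the cleavage Z-score.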
# Sequence of furin, P09958 (P09958 whole entry): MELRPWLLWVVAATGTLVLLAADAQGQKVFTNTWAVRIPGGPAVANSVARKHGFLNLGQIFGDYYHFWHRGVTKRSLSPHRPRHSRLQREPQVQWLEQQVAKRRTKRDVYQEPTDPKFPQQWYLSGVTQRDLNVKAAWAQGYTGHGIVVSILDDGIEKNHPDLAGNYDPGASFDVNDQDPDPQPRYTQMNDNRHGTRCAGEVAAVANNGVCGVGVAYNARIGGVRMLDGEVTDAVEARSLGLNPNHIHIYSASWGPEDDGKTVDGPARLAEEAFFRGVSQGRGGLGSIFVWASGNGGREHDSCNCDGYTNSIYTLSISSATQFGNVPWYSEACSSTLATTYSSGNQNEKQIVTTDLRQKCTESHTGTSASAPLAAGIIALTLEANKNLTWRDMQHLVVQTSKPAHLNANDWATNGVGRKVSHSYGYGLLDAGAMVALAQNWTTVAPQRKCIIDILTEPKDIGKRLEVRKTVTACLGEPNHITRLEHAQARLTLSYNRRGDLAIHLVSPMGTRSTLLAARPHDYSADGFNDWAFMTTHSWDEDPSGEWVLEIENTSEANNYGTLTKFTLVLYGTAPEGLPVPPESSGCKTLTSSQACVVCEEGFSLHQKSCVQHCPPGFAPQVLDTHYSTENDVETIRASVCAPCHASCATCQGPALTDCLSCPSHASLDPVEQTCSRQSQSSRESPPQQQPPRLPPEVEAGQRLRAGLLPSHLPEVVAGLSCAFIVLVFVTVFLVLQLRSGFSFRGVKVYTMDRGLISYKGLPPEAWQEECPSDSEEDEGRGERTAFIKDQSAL
sequence,measurement,setting,value
CALVVLATATAGNASASA [HC832],furin cleavage Z-score,7.5 min,1.79
same,furin cleavage Z-score,15 min,1.59
same,furin cleavage Z-score,30 min,0.476 (inactive)
CAREECSQHLAGNASASA [HC1673],furin cleavage Z-score,7.5 min,1.67
same,furin cleavage Z-score,15 min,1.9
same,furin cleavage Z-score,30 min,0.967 (inactive)
CANDIREKREAGNASASA [FS-179],furin cleavage Z-score,7.5 min,3.92 (active)
same,furin cleavage Z-score,15 min,4.37 (active)
same,furin cleavage Z-score,30 min,4.65 (active)
CAEERREKREAGNASASA [FS-905],furin cleavage Z-score,7.5 min,4.27 (active)
same,furin cleavage Z-score,15 min,4.96 (active)
same,furin cleavage Z-score,30 min,6.98 (active)
CAWARRHKREAGNASASA [FS-1502],furin cleavage Z-score,7.5 min,10.7 (active)
same,furin cleavage Z-score,15 min,9.83 (active)
same,furin cleavage Z-score,30 min,7.82 (active)
CANKARLKKIAGNASASA [FS-694],furin cleavage Z-score,7.5 min,-0.0765 (inactive)
same,furin cleavage Z-score,15 min,-1.98 (inactive)
same,furin cleavage Z-score,30 min,-2.55 (inactive)
CASTKCSAHLAGNASASA [HC2514],furin cleavage Z-score,7.5 min,-0.0801 (inactive)
same,furin cleavage Z-score,15 min,1.2
same,furin cleavage Z-score,30 min,0.075 (inactive)
CATCTTPCSGAGNASASA [HC1958],furin cleavage Z-score,7.5 min,-0.852 (inactive)
same,furin cleavage Z-score,15 min,0.00782 (inactive)
same,furin cleavage Z-score,30 min,-0.733 (inactive)
CAYNNRPWRPAGNASASA [FS-392],furin cleavage Z-score,7.5 min,-1.33 (inactive)
same,furin cleavage Z-score,15 min,-0.755 (inactive)
same,furin cleavage Z-score,30 min,-0.205 (inactive)
CARRGRFLNQAGNASASA [FS-3047],furin cleavage Z-score,7.5 min,-0.612 (inactive)
same,furin cleavage Z-score,15 min,-0.298 (inactive)
same,furin cleavage Z-score,30 min,1.14
CACRFRFGRQAGNASASA [FS-405],furin cleavage Z-score,7.5 min,2.68
same,furin cleavage Z-score,15 min,3.98 (active)
same,furin cleavage Z-score,30 min,2.63
CAHNNRVGRQAGNASASA [FS-596],furin cleavage Z-score,7.5 min,3.21
same,furin cleavage Z-score,15 min,3.29
same,furin cleavage Z-score,30 min,4.86 (active)
CATVSRTGRQAGNASASA [FS-1660],furin cleavage Z-score,7.5 min,0.744 (inactive)
same,furin cleavage Z-score,15 min,2.19
same,furin cleavage Z-score,30 min,3.07
CAHQNIVDVQAGNASASA [HC507],furin cleavage Z-score,7.5 min,-1.69 (inactive)
same,furin cleavage Z-score,15 min,-1.38 (inactive)
same,furin cleavage Z-score,30 min,0.384 (inactive)
CATGDNTTTSAGNASASA [HC1341],furin cleavage Z-score,7.5 min,0.632 (inactive)
same,furin cleavage Z-score,15 min,0.808 (inactive)
same,furin cleavage Z-score,30 min,-0.0812 (inactive)
CAEVMCHRPSAGNASASA [HC2346],furin cleavage Z-score,7.5 min,-0.818 (inactive)
same,furin cleavage Z-score,15 min,-0.184 (inactive)
same,furin cleavage Z-score,30 min,0.158 (inactive)
CADCMEECSQAGNASASA [HC1820],furin cleavage Z-score,7.5 min,-0.19 (inactive)
same,furin cleavage Z-score,15 min,0.0434 (inactive)
same,furin cleavage Z-score,30 min,-0.219 (inactive)
CAARVAIKSLAGNASASA [HC1495],furin cleavage Z-score,7.5 min,-0.648 (inactive)
same,furin cleavage Z-score,15 min,-1.12 (inactive)
same,furin cleavage Z-score,30 min,-0.674 (inactive)
CACTRGVAKAAGNASASA [HC753],furin cleavage Z-score,7.5 min,-1.87 (inactive)
same,furin cleavage Z-score,15 min,-0.584 (inactive)
same,furin cleavage Z-score,30 min,-0.853 (inactive)
CATTPCVGSWAGNASASA [HC63],furin cleavage Z-score,7.5 min,1.12
same,furin cleavage Z-score,15 min,0.786 (inactive)
same,furin cleavage Z-score,30 min,1.12
CALVALGINAAGNASASA [HC864],furin cleavage Z-score,7.5 min,1.29
same,furin cleavage Z-score,15 min,-0.504 (inactive)
same,furin cleavage Z-score,30 min,-2.31 (inactive)
CAWVAAQLAAAGNASASA [HC1068],furin cleavage Z-score,7.5 min,0.334 (inactive)
same,furin cleavage Z-score,15 min,0.0281 (inactive)
same,furin cleavage Z-score,30 min,0.213 (inactive)
CAWGPISYANAGNASASA [HC395],furin cleavage Z-score,7.5 min,-0.888 (inactive)
same,furin cleavage Z-score,15 min,0.0541 (inactive)
same,furin cleavage Z-score,30 min,-0.197 (inactive)
CARSRKAKEEAGNASASA [FS-2186],furin cleavage Z-score,7.5 min,0.169 (inactive)
same,furin cleavage Z-score,15 min,-0.905 (inactive)
same,furin cleavage Z-score,30 min,-0.373 (inactive)
CARSRRNDEEAGNASASA [FS-2608],furin cleavage Z-score,7.5 min,0.562 (inactive)
same,furin cleavage Z-score,15 min,2.36
same,furin cleavage Z-score,30 min,0.814 (inactive)
CARSRKRVSEAGNASASA [FS-2460],furin cleavage Z-score,7.5 min,0.0687 (inactive)
same,furin cleavage Z-score,15 min,0.727 (inactive)
same,furin cleavage Z-score,30 min,0.464 (inactive)
CARSRRDREEAGNASASA [FS-3236],furin cleavage Z-score,7.5 min,4.34 (active)
same,furin cleavage Z-score,15 min,4.09 (active)
same,furin cleavage Z-score,30 min,4.68 (active)
CARWGRGFGLAGNASASA [FS-3129],furin cleavage Z-score,7.5 min,1.38
same,furin cleavage Z-score,15 min,-3.28 (inactive)
same,furin cleavage Z-score,30 min,1.13
CARSRRGVSEAGNASASA [FS-2461],furin cleavage Z-score,7.5 min,8.54 (active)
same,furin cleavage Z-score,15 min,8.94 (active)
same,furin cleavage Z-score,30 min,5.25 (active)
CARSRRDFGLAGNASASA [FS-2310],furin cleavage Z-score,7.5 min,2.52
same,furin cleavage Z-score,15 min,5.69 (active)
same,furin cleavage Z-score,30 min,4.78 (active)
CARSRRDGRKAGNASASA [FS-3172],furin cleavage Z-score,7.5 min,6.47 (active)
same,furin cleavage Z-score,15 min,7.48 (active)
same,furin cleavage Z-score,30 min,6.61 (active)
CARIMRDSGLAGNASASA [FS-2150],furin cleavage Z-score,7.5 min,-1.41 (inactive)
same,furin cleavage Z-score,15 min,0.545 (inactive)
same,furin cleavage Z-score,30 min,0.804 (inactive)
CARDGRDGRKAGNASASA [FS-1999],furin cleavage Z-score,7.5 min,1.36
same,furin cleavage Z-score,15 min,-0.614 (inactive)
same,furin cleavage Z-score,30 min,-0.387 (inactive)
CAMVPCHRPSAGNASASA [HC2306],furin cleavage Z-score,7.5 min,1.55
same,furin cleavage Z-score,15 min,0.971 (inactive)
same,furin cleavage Z-score,30 min,1.19
CAVVCSSMSYAGNASASA [HC95],furin cleavage Z-score,7.5 min,-0.171 (inactive)
same,furin cleavage Z-score,15 min,0.902 (inactive)
same,furin cleavage Z-score,30 min,0.436 (inactive)
CAPGDPDLSDAGNASASA [HC1358],furin cleavage Z-score,7.5 min,-0.316 (inactive)
same,furin cleavage Z-score,15 min,-0.713 (inactive)
same,furin cleavage Z-score,30 min,-1.52 (inactive)
CARQKRAWITAGNASASA [FS-3202],furin cleavage Z-score,7.5 min,2.68
same,furin cleavage Z-score,15 min,3.79 (active)
same,furin cleavage Z-score,30 min,6.77 (active)
CACGSGPWITAGNASASA [HC459],furin cleavage Z-score,7.5 min,-1.7 (inactive)
same,furin cleavage Z-score,15 min,-2.37 (inactive)
same,furin cleavage Z-score,30 min,-1.44 (inactive)
CARQKRQLWDAGNASASA [FS-2291],furin cleavage Z-score,7.5 min,5.3 (active)
same,furin cleavage Z-score,15 min,8.17 (active)
same,furin cleavage Z-score,30 min,8.7 (active)
CARQKRQNKEAGNASASA [FS-2756],furin cleavage Z-score,7.5 min,1.89
same,furin cleavage Z-score,15 min,0.961 (inactive)
same,furin cleavage Z-score,30 min,3.45
CARQKRAVATAGNASASA [FS-2360],furin cleavage Z-score,7.5 min,9.36 (active)
same,furin cleavage Z-score,15 min,11.9 (active)
same,furin cleavage Z-score,30 min,7.99 (active)
CALWMMLLISAGNASASA [HC528],furin cleavage Z-score,7.5 min,-0.863 (inactive)
same,furin cleavage Z-score,15 min,-0.739 (inactive)
same,furin cleavage Z-score,30 min,-0.913 (inactive)
